Results published in the supplement of paper PMC7726561.
Over roughly 1,400 sequences, “thermal melting temperature (Tm) of peptide-HLA complex” has its median near 60; the lowest 2% begin near 45. This excerpt belongs to a sample that is enriched for the lowest values.

B1: unnamed (peptide)
chain: SPTLPAARSSL
B2: unnamed (peptide)
chain: NPKNPGLWL
B3: unnamed (peptide)
chain: TPRVPDNSL
B4: unnamed (peptide)
chain: SPDLVRVQL
B5: unnamed (peptide)
chain: RPAAGFVAGL
B6: unnamed (peptide)
chain: KPWLRALQL
B7: unnamed (peptide)
chain: MPFPNIRSAEL
B8: unnamed (peptide)
chain: TPNDRFILL
B9: unnamed (peptide)
chain: LPWASTHSL
B10: unnamed (peptide)
chain: AALPFVRQAGL
B11: unnamed (peptide)
chain: VPNQKRLTLL
B12: unnamed (peptide)
chain: KPYPIAEVEQL
B13: unnamed (peptide)
chain: FDPALLEF
B14: unnamed (peptide)
chain: YPPNPWREI
B15: unnamed (peptide)
chain: LPSWGRAEL
B16: unnamed (peptide)
chain: GPDEAKIKALL
B17: unnamed (peptide)
chain: APFEPLASGIL
B18: unnamed (peptide)
chain: SPRPALPALLV
B19: unnamed (peptide)
chain: QPRNLLLAL
B20: unnamed (peptide)
chain: RPSLLPLH
B21: unnamed (peptide)
chain: VPNWHRDLV
B22: unnamed (peptide)
chain: KPMPSLPQL
B23: unnamed (peptide)
chain: VPRAILVDL
B24: unnamed (peptide)
chain: NPRQPLPASGL
B25: unnamed (peptide)
chain: SPRPPAEGF
B26: unnamed (peptide)
chain: RPNGTKVAVL
B27: unnamed (peptide)
chain: RPKTPPVVI
B28: unnamed (peptide)
chain: FPIPAAEVDRL
B29: unnamed (peptide)
chain: RPAANPIQFTL
B30: unnamed (peptide)
chain: IPRSITVLV
B31: unnamed (peptide)
chain: MPHVPITTL
B32: unnamed (peptide)
chain: LPQYRLISI
B33: unnamed (peptide)
chain: YPARYRPTAL
B34: unnamed (peptide)
chain: QPRLFTMDL
B35: unnamed (peptide)
chain: SPKSPTAAL
B36: unnamed (peptide)
chain: VPQESRFNL
B37: unnamed (peptide)
chain: LPRSINTDTL
B38: unnamed (peptide)
chain: KPKFILSVL
B39: unnamed (peptide)
chain: YPRPLLIAF
B40: unnamed (peptide)
chain: LPELKSTL
B41: unnamed (peptide)
chain: SPSFPRPSL
B42: unnamed (peptide)
chain: IPDVKGAVL
B43: unnamed (peptide)
chain: SPAPPLLHV
B44: unnamed (peptide)
chain: KPYAHILSV
B45: unnamed (peptide)
chain: SPAPRTAL
B46: unnamed (peptide)
chain: FPKNIFAEL
B47: unnamed (peptide)
chain: RPASGSPFQL
B48: unnamed (peptide)
chain: SPYPGLRLISL
B49: unnamed (peptide)
chain: MPYSNGRPAL
B50: unnamed (peptide)
chain: HPRSPNVLSV
B51: unnamed (peptide)
chain: AVDPNRAVPL
B52: unnamed (peptide)
chain: GPHVPFTVF
B53: unnamed (peptide)
chain: GPRSAQVAQSL
B54: unnamed (peptide)
chain: SPRALTQPLGL
B55: unnamed (peptide)
chain: RPTEGVQAL
B56: unnamed (peptide)
chain: VIAPVRAVL

The sequences below were run against HLA-B*07:02 (assay: thermal melting temperature (Tm) of peptide-HLA complex; higher = more thermostable pHLA complex). Settings: C1R-B*07:02.
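Further: lysates heated 10 min at 37–73 °C, complexes pulled down with pan-HLA I antibody, peptide signal by DIA-MS relative to 37 °C, Tm where half the complex is unfolded.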

Q: For B1, which thermal melting temperature is on record?
A: 56.9 °C

Q: B2 was tested. Which thermal melting temperature did it give?
A: 61 °C

Q: How did the thermal melting temperature turn out when B3 was run?
A: 60.7 °C

Q: How did the thermal melting temperature turn out when B4 was run?
A: 60.7 °C

Q: For B5, which thermal melting temperature is on record?
A: 57 °C

Q: For B6, which thermal melting temperature is on record?
A: 59.7 °C

Q: For B7, which thermal melting temperature is on record?
A: 58.2 °C

Q: For B8, which thermal melting temperature is on record?
A: 60.4 °C

Q: How did the thermal melting temperature turn out when B9 was run?
A: 58.1 °C

Q: With B10 as the sequence, how does the thermal melting temperature read?
A: 42.3 °C

Q: For B11, which thermal melting temperature is on record?
A: 62.4 °C

Q: Which thermal melting temperature does the source give for B12 here?
A: 42.7 °C

Q: B13 was tested. Which thermal melting temperature did it give?
A: 42.6 °C

Q: For B14, which thermal melting temperature is on record?
A: 59.3 °C

Q: Which thermal melting temperature does the source give for B15 here?
A: 62.8 °C

Q: How did the thermal melting temperature turn out when B16 was run?
A: 60 °C

Q: B17 was tested. Which thermal melting temperature did it give?
A: 60.7 °C

Q: How did the thermal melting temperature turn out when B18 was run?
A: 59.4 °C

Q: How did the thermal melting temperature turn out when B19 was run?
A: 61.2 °C

Q: For B20, which thermal melting temperature is on record?
A: 61.5 °C

Q: B21 was tested. Which thermal melting temperature did it give?
A: 58.3 °C

Q: B22 was tested. Which thermal melting temperature did it give?
A: 44.9 °C

Q: Which thermal melting temperature does the source give for B23 here?
A: 62.4 °C

Q: For B24, which thermal melting temperature is on record?
A: 58.3 °C

Q: How did the thermal melting temperature turn out when B25 was run?
A: 55.8 °C

Q: For B26, which thermal melting temperature is on record?
A: 60.1 °C

Q: How did the thermal melting temperature turn out when B27 was run?
A: 59.6 °C

Q: B28 was tested. Which thermal melting temperature did it give?
A: 62.2 °C

Q: For B29, which thermal melting temperature is on record?
A: 59.8 °C

Q: Which thermal melting temperature does the source give for B30 here?
A: 62.4 °C

Q: With B31 as the sequence, how does the thermal melting temperature read?
A: 61.3 °C

Q: B32 was tested. Which thermal melting temperature did it give?
A: 61.3 °C

Q: B33 was tested. Which thermal melting temperature did it give?
A: 58.2 °C

Q: For B34, which thermal melting temperature is on record?
A: 60.2 °C

Q: B35 was tested. Which thermal melting temperature did it give?
A: 60.1 °C

Q: For B36, which thermal melting temperature is on record?
A: 57.1 °C

Q: For B37, which thermal melting temperature is on record?
A: 58.5 °C

Q: With B38 as the sequence, how does the thermal melting temperature read?
A: 62.7 °C

Q: With B39 as the sequence, how does the thermal melting temperature read?
A: 62 °C

Q: How did the thermal melting temperature turn out when B40 was run?
A: 60.8 °C

Q: How did the thermal melting temperature turn out when B41 was run?
A: 61.4 °C

Q: With B42 as the sequence, how does the thermal melting temperature read?
A: 58.7 °C

Q: With B43 as the sequence, how does the thermal melting temperature read?
A: 60.8 °C

Q: Which thermal melting temperature does the source give for B44 here?
A: 55.5 °C

Q: For B45, which thermal melting temperature is on record?
A: 57.4 °C

Q: Which thermal melting temperature does the source give for B46 here?
A: 62.8 °C

Q: Which thermal melting temperature does the source give for B47 here?
A: 52.6 °C

Q: Which thermal melting temperature does the source give for B48 here?
A: 62.1 °C

Q: For B49, which thermal melting temperature is on record?
A: 58.2 °C

Q: B50 was tested. Which thermal melting temperature did it give?
A: 57.6 °C

Q: How did the thermal melting temperature turn out when B51 was run?
A: 60.5 °C

Q: Which thermal melting temperature does the source give for B52 here?
A: 62.3 °C

Q: How did the thermal melting temperature turn out when B53 was run?
A: 40.4 °C

Q: With B54 as the sequence, how does the thermal melting temperature read?
A: 61.2 °C

Q: With B55 as the sequence, how does the thermal melting temperature read?
A: 54.3 °C

Q: Which thermal melting temperature does the source give for B56 here?
A: 59.2 °C
